From PubChem BioAssay AID504332 (National Center for Advancing Translational Sciences (NCATS), 2011) come the findings set out here.

Molecules are shown by their SMILES. “And” between values parts separate entries of the source, which are not always exact repeats. Identical values can stand only once. Out of some 350,000 compounds screened, about 31,000 (8.9%) were called active. Roughly 15% stayed inconclusive and do not appear here. What follows is part of a selection rich in actives, with near analogues and random picks from the rest. Where a call stands in place of a potency, no number is given. Unmarked numbers belong to inactive results. The call rests on the fitted dose curve; in most records, active means well fitted inhibition curve with a large enough effect; inconclusive means small, poorly fitted or top-dose-only effect; inactive means no such curve, though single readings can be large or run the other way.
Potency means the concentration at half of the fitted maximal effect.

Chain of Histone-lysine N-methyltransferase EHMT2 (Homo sapiens) (Q96KQ7 913-1193 limits assumed): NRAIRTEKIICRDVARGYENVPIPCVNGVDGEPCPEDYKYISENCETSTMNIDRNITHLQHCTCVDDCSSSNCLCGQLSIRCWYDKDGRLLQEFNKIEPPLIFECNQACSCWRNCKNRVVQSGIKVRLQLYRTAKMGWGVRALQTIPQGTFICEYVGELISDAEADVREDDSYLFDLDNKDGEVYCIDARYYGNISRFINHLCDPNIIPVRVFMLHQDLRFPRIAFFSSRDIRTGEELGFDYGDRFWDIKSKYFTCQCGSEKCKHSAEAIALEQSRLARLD

This test concerns the target Histone-lysine N-methyltransferase EHMT2 (Homo sapiens) (UniProt Q96KQ7). Briefly: qHTS Assay for Inhibitors of Histone Lysine Methyltransferase G9a. Further: nearly all actives have a fitted effect of over 75% in size. As to conditions: G9a H3K9 monomethylation, AlphaScreen, 2 h; series mostly up to 59 µM. The gist of the method:
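Readings reflect AlphaScreen signal from monomethyl-H3K9 antibody detection. HMT at 20 nM; substrate b-H3K9 500 nM; cofactor SAM 20 uM; 2 h RT reaction; compounds tested as titrations in qHTS with 15 min preincubation.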
A general note: qHTS replaces the single test concentration by a dilution series.
Take `COCCNC(=O)c1ccc(S(=O)(=O)c2ccc(Cl)cc2)c(NC(C)=O)c1`: the Potency result was “inactive”.

Turning to `O=c1[nH]c(=S)[nH]c2[nH]c(=S)[nH]c12`, the Potency is 1.58 µM (active) and 1.26 µM (active).

Consider `Cc1cccc(N(C(=O)Cc2cccs2)C(C(=O)NCc2ccco2)c2ccncc2)c1` (stereo not given), for which the Potency entry is “inactive”.

Turning to `CC(OC(=O)c1ccc(-n2cnnn2)cc1)C(=O)NCc1ccccc1` (stereo not given), the Potency entry is “inactive”.

As for `Cc1ccc(C(=O)NNC(=O)c2ccncc2)cc1S(=O)(=O)N1CCCCC1`, the Potency entry is “inactive”.

Consider `CC1CCCCC1NC(=O)COC(=O)Cc1ccc(Cl)cc1` (stereo not given), for which the Potency result is “inactive”.

As for `CCCSc1nc2sc3c(c2c(=O)n1-c1cccc(Br)c1)CC(C)(C)OC3`, the Potency result was “inactive”.

In the case of `O=C(CSc1nnc(Nc2ccccc2F)s1)NC1CCCC1`, the Potency was 8.91 µM (active).

Take `O=C(NCc1ccccc1CN1CCCC1)c1cccc(S(=O)(=O)Nc2ccc(F)cc2)c1`: the Potency entry is “inactive”.

With `COc1ccc(S(=O)(=O)n2nc(C)c(S(=O)(=O)N3CCCCCC3)c2C)cc1`, the Potency entry was “inactive”.

For `CCC(=O)c1ccc(OCC(O)CN2C(=O)NC(C)(C)C2=O)cc1` (stereo not given), the Potency result is “inactive”.

Consider `Cc1nn(-c2ccccc2)c(C)c1NC(=O)COC(=O)c1cc(Cl)ccc1O`, for which the Potency result was “inactive”.

For `COc1ccc(S(=O)(=O)N2CCSCC2)cc1`, the activity, negative = inhibition was 1.31% [at 102 µM].

Consider `CCCCCOC(=O)c1ccc(N2C(=O)C3C4C=CC(C4)C3C2=O)cc1` (stereo not given), for which the Potency entry is “inactive”.

For `COc1cc(C(=O)N2CCOCC2)cc(OC)c1OC`, the Potency result is “inactive”.

Consider `COc1ccc(CCNC(=O)CN(C)S(=O)(=O)c2ccc3nc(C)sc3c2)cc1OC`, for which the Potency entry was “inactive”.

Consider `Cc1cccc(NC(=O)c2cccc(C(=O)Nc3cccc(C)c3C)n2)c1C`, for which the Potency is 50.1 µM (active).

On to `Cc1ccc2oc(C(=O)N3CCN(C)C[C@@H]3C(C)C)c(C)c2c1`, for which the activity, negative = inhibition is 45.1% [at 102 µM].

On to `Cc1ccccc1NC(=O)Cn1c(=O)n(Cc2ccco2)c(=O)c2ccc(C(=O)NC3CCCC3)cc21`, for which the Potency result is “inactive”.

Regarding `CCn1c(CNC(=O)c2ccco2)nnc1SCC(=O)Nc1cccc(F)c1`, the Potency entry is “inactive”.

For the compound `O=C(NCC(=O)N1CCCCCCC1)c1ccccc1Cl`, the activity, negative = inhibition was 8.52% [at 12.7 µM].

As to `Cc1cc(SCC(=O)c2ccccc2)nc(SCC(=O)c2ccccc2)n1`, the Potency result was “inactive”.

In the case of `COc1ccc(S(=O)(=O)NC(C)C(=O)N2CCCCCC2)cc1` (stereo not given), the Potency entry is “inactive”.

Consider `Cc1ccc(Nc2c(-c3ccc(C)s3)nc3ccccn23)cc1`, for which the Potency result was “inactive”.

For `Cc1ccc(-c2nc(CS(=O)CC(=O)NC3CCCC3)c(C)o2)cc1` (stereo not given), the Potency is 70.8 µM (active).

Consider `O=C(O)CCC(=O)N(Cc1cccs1)Cc1cccs1`, for which the Potency is 50.1 µM (active).

On to `CC(C)C(C)(C#N)NC(=O)CSc1nc2scc(-c3ccccc3)c2c(=O)[nH]1` (stereo not given), for which the Potency was 28.2 µM (active).

For the compound `Cc1ccc(S(=O)(=O)N2CCOCC2)cc1C(=O)NCc1ccc(F)cc1`, the Potency entry is “inactive”.

Consider `Cc1cccc(Cc2c(C)nc3nc(SCc4ccccc4Cl)nn3c2C)c1`, for which the Potency result was “inactive”.

Turning to `CC(=O)c1cccc(NC(=O)C2COc3ccccc3O2)c1` (stereo not given), the Potency entry was “inactive”.

Take `CC1CCN(C(=O)CCNC(=O)c2ccccc2)CC1`: the activity, negative = inhibition is 8.2% [at 102 µM].

With `O=C(Cn1cnc2c(oc3ccccc32)c1=O)Nc1ccc(OC(F)(F)F)cc1`, the Potency entry is “inactive”.

Consider `CC(C)CC(NS(=O)(=O)c1ccc2c(c1)oc(=O)n2C)C(=O)NCc1ccccc1Cl` (stereo not given), for which the Potency result is “inactive”.

`CCn1cc(C(=O)N(C)Cc2ccccc2)c(=O)c2cc(S(=O)(=O)N3CCCCCC3)ccc21`: the Potency entry was “inactive”.

Turning to `COc1ccc(N=C(C)c2sc3ccccc3c2O)cc1`, the activity, negative = inhibition is -6.22% [at 102 µM].

With `O=C(CNc1ccccc1N1CCCC1=O)Nc1cc(Cl)ccc1-n1cncn1`, the Potency result was “inactive”.

`CCCCCn1c(=O)[nH]c2cc(C(=O)NCCN(C)CCCC)ccc2c1=O`: the Potency entry was “inactive”.

As to `CCCCOc1ccc(C(C)(O)CCN2CCOCC2)cc1` (stereo not given), the Potency entry was “inactive”.

Turning to `O=C1/C(=C/c2cccs2)CCc2ccccc21`, the Potency entry is “inactive”.

Turning to `COc1ccc(C(=O)CSc2nc(C)cc(C)n2)cc1[N+](=O)[O-]`, the Potency entry was “inactive”.

`CCOc1ccc(-c2nonc2NC(=O)c2oc3ccc(CC)cc3c2C)cc1`: the Potency entry was “inactive”.

In the case of `Cc1csc(SCC(=O)Nc2sccc2C#N)n1`, the Potency entry is “inactive”.

Consider `C/C(CCC(=O)OC[C@H]1O[C@H](C#Cc2ccccc2)C=C[C@@H]1Oc1ccc(C)cc1)=N\OC[C@@H](O)[C@H]1O[C@@H]2OC(C)(C)O[C@@H]2[C@H]1O`, for which the Potency is 50.1 µM (active).

As to `O=C(CSc1nc2ccccc2s1)Nc1ccc(C(=O)O)cc1`, the Potency entry was “inactive”.

Take `Cc1csc(NC(=O)CSc2nc(=O)n(CCCN(C)C)c3c2CCC3)n1`: the Potency result was “inactive”.

In the case of `NS(=O)(=O)c1cccc(NC(=O)CN2CCCc3ccccc32)c1`, the Potency was 44.7 µM (active).

Consider `COc1ccccc1NC(=O)c1oc2ccccc2c1NC(=O)C(C)C`, for which the Potency entry was “inactive”.

In the case of `Cc1ccc(CS(=O)(=O)CCC(=O)NCc2ccc(F)cc2)cc1`, the Potency entry was “inactive”.

For `C=CCNC(=O)CSc1nc2sc(C)c(C)c2c(=O)[nH]1`, the Potency result was “inactive”.

For the compound `O=S(=O)(NCC1CCCO1)c1ccc2ccccc2c1` (stereo not given), the Potency entry was “inactive”.

On to `COc1ccc(CNC(=O)[C@H](Cc2c[nH]c3ccccc23)NC(C)=O)cc1OC`, for which the Potency result is “inactive”.

In the case of `CCn1ccnc1CNC(=O)CC1C(=O)NCCN1CCCc1ccccc1` (stereo not given), the Potency entry was “inactive”.

As to `CC(C)(C)C(=O)N1CCC[C@@]1(CO)C(=O)O`, the Potency is 14.1 µM (active).

For `CCOc1ccc(CNCCSc2nnnn2C)cc1`, the Potency entry was “inactive”.

Consider `O=C(c1ccc(Cl)cc1)n1nc(-c2cccnc2)nc1NCc1ccc(F)cc1`, for which the Potency entry was “inactive”.

With `O=c1ccnc(Nc2ccc(Cl)cc2)[nH]1`, the Potency result is “inactive”.

On to `CCN(CCCNC(=O)CSc1cc(=O)n(C)c2cc(Cl)ccc12)c1cccc(C)c1`, for which the Potency was 17.8 µM (active).

On to `Cc1ccc2nc3c(cc(C(=O)NC4CCCCC4)c(=N)n3C(C)C)c(=O)n2c1`, for which the Potency entry was “inactive”.

Take `CCc1cc2c(-c3ccccc3)cc(=O)oc2c2c1OCN(Cc1ccc(C)cc1)C2`: the Potency result is “inactive”.

On to `CC(=O)Cc1nsc(NC(=O)c2csc3c2CCCC3)n1`, for which the Potency was 2.51 µM (active).

Take `O=C(NC1CCCCC1)c1ccc2c(c1)N(Cc1ccc(Cl)cc1)C(=O)c1ccccc1S2=O` (stereo not given): the Potency result was “inactive”.

As for `Cn1c(=O)nc2n(-c3ccc(Br)cc3)c3cccc(Cl)c3cc-2c1=O`, the Potency entry is “inactive”.

As to `CCN1CCN(c2cc3nc(C)n(Cc4ccccc4)c(=O)c3cc2NC(=O)c2ccccc2F)CC1`, the Potency was 35.5 µM (active).

For `O=C(CC1N=C2c3ccccc3N=C(SCc3cccc(Cl)c3)N2C1=O)NCc1ccc2c(c1)OCO2` (stereo not given), the Potency entry is “inactive”.

For `COC(=O)c1ccc(NCC(=O)N2CCCCCC2)cc1`, the Potency result is “inactive”.

With `CCOC(=O)C1CCN(C(=O)/C=C/c2cc(OC)c(OC)c(OC)c2)CC1`, the Potency entry was “inactive”.

As to `COc1ccc(S(=O)(=O)N2CCN(c3ccc(F)cc3)CC2)cc1-c1noc(C)n1`, the Potency entry is “inactive”.

As for `CCOc1ccc(C(=O)c2cn(Cc3ccccc3OC)c3ccc(F)cc3c2=O)cc1`, the Potency result is “inactive”.

`CCCN(CCC)C(=O)Cn1c(=O)n(-c2ccc(Cl)cc2)c(=O)c2c3c(sc21)CCCCC3`: the Potency result is “inactive”.

As to `C=CCn1c(SCC(=O)NC)nnc1C12CC3CC(CC(C3)C1)C2`, the Potency entry is “inactive”.

Consider `CCC(CC)COC(=O)C1=C(C)NC(=O)NC1c1ccc([N+](=O)[O-])cc1` (stereo not given), for which the Potency entry was “inactive”.

Consider `CC1=C(C(=O)Nc2cc(C)ccn2)C(c2cnn(C)c2)C2=C(CC(c3ccccc3)CC2=O)N1` (stereo not given), for which the Potency result was “inactive”.

Consider `Cc1nc([N+](=O)[O-])cn1CC(=O)Nc1ccc2c(c1)OCO2`, for which the activity, negative = inhibition is 3.06% [at 102 µM].

For `O=C(O)CSCc1nc2ccccc2s1`, the Potency result is “inactive”.

For the compound `COc1ccc(N/N=C2/CCCCC2=O)cc1`, the Potency was 10 µM (active).

With `COc1ccccc1C1CCN(c2ccc([N+](=O)[O-])cn2)CC1`, the Potency entry is “inactive”.

On to `COC(=O)C(C)C1Sc2ccccc2NC1=O` (stereo not given), for which the activity, negative = inhibition is 14.7% [at 12.7 µM].

For the compound `CCS(=O)(=O)Nc1ccc(C2=NN(C(C)=O)C(c3cccs3)C2)cc1` (stereo not given), the activity, negative = inhibition is 7.26% [at 102 µM].

For the compound `COc1cccc(CNC(=O)CN2C(=O)CCc3cc(S(=O)(=O)N4CCOCC4)ccc32)c1`, the Potency entry was “inactive”.

In the case of `COc1ccc(C)cc1NC(=O)CN(C)S(=O)(=O)c1ccc2c(c1)n(C)c(=O)c(=O)n2C`, the Potency entry was “inactive”.

For `CCOc1ccc(C(C)NC(=O)CN2C(=O)NC3(CCCCC3)C2=O)cc1OCC` (stereo not given), the Potency entry was “inactive”.

Turning to `COc1ccc(Nc2cc(Cl)ccc2C(=O)O)cn1`, the Potency was 2.24 µM (active).

In the case of `O=c1oc2ccccc2cc1-c1csc(Nc2ccc(O)cc2)n1`, the Potency was 12.6 µM (active).

Turning to `Cc1cc(C)cc(OCC(=O)Nc2nc(-c3ccc(F)cc3)ns2)c1`, the Potency entry is “inactive”.

On to `CCn1c2ccc(F)cc2c2nnc(SCCN3CCOCC3)nc21`, for which the Potency is 44.7 µM (active).

As for `CCn1cc(NC(=O)Nc2ccc(OC)c(OC)c2)c(C(N)=O)n1`, the Potency was 25.1 µM (active).

On to `COc1ccc(C2CC(c3ccc(C)cc3)Nc3nc(N)nn32)cc1` (stereo not given), for which the Potency entry was “inactive”.

Regarding `Cc1ccccc1NC(=O)C(C)OC(=O)CCC(=O)N(CC(C)C)c1c(N)n(CC(C)C)c(=O)[nH]c1=O` (stereo not given), the Potency result is “inactive”.

Turning to `Cc1ccc(S(=O)(=O)NCCSc2ccccc2)cc1[N+](=O)[O-]`, the Potency result is “inactive”.

As for `CC1=C(C(N)=O)C(c2ccc(Br)cc2)n2ncnc2N1` (stereo not given), the activity, negative = inhibition is -24.4% [at 102 µM].

Consider `COC(=O)c1c(NC(=O)COc2ccc(Cl)cc2Cl)sc2c1CC(C)(C)NC2(C)C`, for which the Potency was 31.6 µM (active).

With `Cc1cccc(CS(=O)(=O)c2ncc(Cl)c(C(=O)Nc3ccc(F)cc3)n2)c1`, the Potency was 28.2 µM (active).

As to `COc1ccccc1/C=C/C(=O)OCC(=O)NC1CCCCCC1`, the activity, negative = inhibition was 25.2% [at 2.33 µM].

As to `COCC1CCN(C(=O)c2ccc3oc(Cc4ccccc4)nc3c2)C1` (stereo not given), the Potency result is “inactive”.

Turning to `CCCNC(=O)CCc1c(C)nc2c(c(C)nn2-c2ccccc2)c1C`, the activity, negative = inhibition was 38.4% [at 102 µM].
